Measured potencies and affinities stand elsewhere. Active and inactive are the calls of the source. How the calls were made is not given here.
Biological target: CAAX prenyl protease 2 (Homo sapiens) (UniProt Q9Y256)
Assay: human Rce1 protease inhibitors, dose response, biochemical, yeast membranes, quenched-peptide fluorescence, cherry-pick (AID 588849)

Chain of CAAX prenyl protease 2 (Homo sapiens) (Q9Y256 whole entry, looked up): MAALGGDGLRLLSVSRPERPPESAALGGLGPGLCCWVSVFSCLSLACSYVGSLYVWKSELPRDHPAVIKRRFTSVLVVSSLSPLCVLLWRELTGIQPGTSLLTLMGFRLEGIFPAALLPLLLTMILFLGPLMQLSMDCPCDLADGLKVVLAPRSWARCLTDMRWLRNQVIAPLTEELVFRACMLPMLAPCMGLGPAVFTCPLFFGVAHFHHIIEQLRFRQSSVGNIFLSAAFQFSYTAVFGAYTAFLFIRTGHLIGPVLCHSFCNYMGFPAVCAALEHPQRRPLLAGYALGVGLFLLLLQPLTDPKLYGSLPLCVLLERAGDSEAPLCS

Row | Structure (SMILES) | outcome
1 | Cc1c(C)c2ccc(OC(C)C(=O)NCCCN3CCOCC3)c(C)c2oc1=O (stereo not drawn) | inactive
2 | CCCCCCSc1cc(-c2nc3cc(C)ccn3c2NCCCC)ccc1OC | inactive
3 | O=C(CN(C1CCCCC1)C1CCCCC1)N1CCc2ccccc2C1 | inactive
4 | C=CCn1c(SCc2ccc(C#N)cc2)nnc1-c1ccc(C)cc1 | inactive
5 | CCOc1ccc(OCC)c(NC(=O)c2nnn(CC(=O)Nc3cc(C)cc(C)c3)c2N)c1 | inactive
6 | COc1ccc(C)cc1NC(=O)CCC(=O)Nc1ccc2nc(N3CCN(C)CC3)cc(C)c2c1 | inactive
7 | COc1ccc(-c2c(-c3ccsc3)oc3ccc(N4CCOCC4)cc23)cn1 | inactive
8 | O=C(CN1C(=O)/C(=C\c2cccc(Br)c2)Oc2ccccc21)NCC1CCCO1 (stereo not drawn) | inactive
9 | CCN(C(=O)COC(=O)c1cc(-c2cccs2)nc2ccccc12)C1CCS(=O)(=O)C1 (stereo not drawn) | inactive
10 | c1cnn(Cc2cnc(N3CCOCC3)s2)c1 | inactive
11 | O=C1CN(C(=O)NCC(=O)N2CCCC2)c2ccccc2N1 | inactive
12 | COC(C[C@H](O)C[C@H](O)[C@@H](C)OCc1ccccc1)OC | inactive
13 | Cc1cc(C(=O)N/N=C/c2c3ccccc3cc3ccccc23)n[nH]1 | inactive
14 | CN1CCN(C(=O)c2ccc(-c3cccs3)s2)CC1 | inactive
15 | Cc1cc(NC(=O)c2oc3ccccc3c2C)ccc1-n1cnnn1 | inactive
16 | Cc1cccc(NC(=O)C2(c3ccc([N+](=O)[O-])cc3)CCCC2)c1 | inactive
17 | Cn1c(CCNS(=O)(=O)c2ccccc2)nnc1SCc1cccnc1 | inactive
18 | O=C(CN1CCC(NC(=O)c2ccc(Br)cc2)CC1)NCc1cccs1 | inactive
